Assay results as given in PubChem BioAssay AID493175 (National Center for Advancing Translational Sciences (NCATS), 2011).
Inconclusive results are not listed. Active and inactive are the calls of the source. The call rests on the fitted dose curve; in most records, active means well fitted curve in the direction sought with a large enough effect; inconclusive means small, poorly fitted or top-dose-only effect, or another doubt; inactive means no such curve, though single readings can be large or run the other way.

The compounds below were run against Luciferin 4-monooxygenase (Photinus pyralis) (UniProt P08659) (assay: miR-21 counterscreen using purified firefly luciferase). Details: purified P. pyralis luciferase, luminescence; series mostly up to 57.5 µM.
Sequence of Luciferin 4-monooxygenase (Photinus pyralis) (P08659 whole entry, looked up): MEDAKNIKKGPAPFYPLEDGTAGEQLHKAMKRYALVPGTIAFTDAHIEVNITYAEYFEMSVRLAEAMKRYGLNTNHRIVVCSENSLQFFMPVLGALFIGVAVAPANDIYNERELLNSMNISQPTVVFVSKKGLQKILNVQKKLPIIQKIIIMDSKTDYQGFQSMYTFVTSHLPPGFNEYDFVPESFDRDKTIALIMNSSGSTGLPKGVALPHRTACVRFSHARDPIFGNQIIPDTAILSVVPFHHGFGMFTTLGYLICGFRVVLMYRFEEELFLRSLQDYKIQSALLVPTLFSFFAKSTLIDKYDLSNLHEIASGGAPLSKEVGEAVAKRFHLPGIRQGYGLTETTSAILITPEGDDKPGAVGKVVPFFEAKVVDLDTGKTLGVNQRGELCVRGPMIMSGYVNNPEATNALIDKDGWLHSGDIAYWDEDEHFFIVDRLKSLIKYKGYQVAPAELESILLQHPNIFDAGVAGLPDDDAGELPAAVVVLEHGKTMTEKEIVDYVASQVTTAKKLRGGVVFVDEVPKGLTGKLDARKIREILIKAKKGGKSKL
Text: MLPCN Grant: 1 R21 NS059478-01 Assay Provider: Qihong Huang, The Wistar Institute NCGC Assay Overview: MicroRNAs (miRNAs) are endogenously encoded small (~20-25 nucleotides), nonprotein-coding RNAs that are involved in post-transcriptional repression of target messenger RNAs (mRNAs) (Le and Hannon, 2004). Estimated to be involved in the regulation of 30% of all protein-coding mRNAs (Filipowicz et al., 2008), miRNAs play a significant role in many biological processes including cellular differentiation and tissue development (Ghildiyal and Zamore, 2009). […] Compounds active in the miR-21 FLuc assay were clustered using Leadscope and active chemical series were prioritized based on chemical properties, potential for medicinal chemistry optimization, and SAR. Within each chemical series, representative compounds were re-acquired to test for activity in a secondary assay based on the quality of their CRC, efficacy, and potency. This secondary assay to determine if compounds active in the miR-21 FLuc assay were just luciferase inhibitors. Compounds found active in both the miR-21 FLuc and purified FLuc assays are considered as false positives. Keywords: NIH Roadmap, MLPCN, MLSMR, qHTS, miR-21, firefly luciferase, FLuc, miRNA.
NCGC Assay Protocol Summary: Reagents: 50mM Tris acetate, pH 7.5; 10mM Mg acetate; 10uM D-luciferin (Sigma #L9504); 10uM ATP; 0.01% Tween-20; 0.05% BSA; 10nM P. pyralis luciferase (Sigma #L9506) Control compounds used were two known firefly luciferase inhibitors (compounds (2) and (5) in Auld et al., 2010), and DMSO. Assay Summary: Three microliters containing firefly luciferase substrates in buffer (final concentrations: 50mM Tris acetate, pH 7.5, 10mM Mg acetate, 0.01% Tween-20, 0.05% BSA, 10uM D-luciferin, and 10uM ATP) are dispensed into each well of a Greiner white, solid-bottom 1536-well format plate using a flying reagent dispenser (FRD). These assay plates were then treated with 23nL of compound or DMSO using a Kalypsys pin tool, which allows for delivery of a 6-point interplate titration of each compound to the assay plate (quantitative HTS), with a final compound concentrations ranging from approximately 60 µM to 7pM. One microliter of firefly luciferase in […] Tris-acetate buffer was then delivered by FRD to each well for a final enzyme concentration of 10nM. Luciferase activity was then measured using a ViewLux CCD imager (PerkinElmer), with an average exposure time of 2-30 seconds (2X binning, medium/high gain).

SMILES	outcome	activity change, negative = inhibition
CCc1nonc1NC(=O)c1oc2ccccc2c1C	inactive	
CC(=O)Nc1nc2c(C)cc(NC(=O)C3CCCCC3)cc2s1	inactive	
Nc1c(-c2nc(-c3cccs3)no2)nnn1-c1cccc(F)c1	inactive	
CCCn1c(=O)c2sccc2n2c(CCCC(=O)Nc3ccc(Oc4ccc(Cl)cc4)cc3)nnc12	inactive	
COc1ccccc1Nc1nn2c(=O)c3ccc(C(=O)NCc4cccs4)cc3nc2s1	inactive	
COc1ccc(NC(=O)CSc2nnc(-c3cccs3)o2)cc1	inactive	
CCS(=O)(=O)n1nc(-c2ccccc2)nc1NCc1ccco1	inactive	
COc1ccccc1CNC(=O)CCC1N=C2c3ccccc3N=C(SCc3cccc(Cl)c3)N2C1=O (centres undefined)	inactive	
Cc1ccc(-n2nnc(-c3nc(-c4cccs4)no3)c2N)cc1C	inactive	
Cc1ccc2c(C)c(C(=O)N(C)C(C)c3ccncn3)oc2c1C (centres undefined)	inactive	
CC(C)COc1ccc(C(=O)Nc2cc(-c3ccccc3)no2)cc1	inactive	
CCS(=O)(=O)c1ncc(Cl)c(C(=O)N(Cc2ccccc2)c2ccc(OC)cc2)n1	inactive	
CC(C)S(=O)(=O)c1oc(-c2cccs2)nc1S(=O)(=O)c1ccc(F)cc1	inactive	
COc1ccc(-n2nnc(-c3nc(-c4cccs4)no3)c2N)cc1OC	inactive	
Cc1cc(C)cc(NC(=O)CSc2nnc(-c3ccccc3C)o2)c1	inactive	
CC(C)(C)C1CCc2nc(NC(=O)Cc3cn4ccsc4n3)sc2C1 (centres undefined)		0.54% [at 2.3 µM] (inactive)
Cc1ccc(-n2nnc(-c3nsc(NC(=O)c4ccccc4)n3)c2C)cc1	inactive	
Cc1cc(C)c2c(N)c(C(=O)Nc3ccccc3F)sc2n1	inactive	
COc1ccc(Nc2cc(C(=O)NCCCN3CCN(c4ccc(OC)cc4)CC3)c3ccccc3n2)cc1	inactive	
COc1ccc(-c2nc(SCc3ccccc3)n(S(C)(=O)=O)n2)cc1	inactive	

SMILES	outcome	activity change, negative = inhibition
O=C(CSc1nnc(-c2ccc(C(F)(F)F)cn2)o1)Nc1cccc(Cl)c1	inactive	
COc1ccc(NC(=O)c2ncn(-c3ccccc3)n2)cc1Cl	inactive	
CS(=O)(=O)c1ncc(Cl)c(C(=O)N2CCN(c3cccc(Cl)c3)CC2)n1	inactive	
O=C(Nc1ccc(-c2nc3ccccc3[nH]2)cc1)c1ccc2c(c1)OCO2	inactive	
COc1ccc(C(=O)Nc2nnc(C(C)C)s2)cc1OC	inactive	
COc1ccc(CNc2nc(-c3ccco3)nn2C(=O)CC(C)C)cc1	inactive	
CC1=C(c2ccc(C)c(C)c2)S(=O)(=O)N=C1N1CCC(C(=O)NCCc2ccc(Cl)cc2)CC1	inactive	
O=C(CSc1nnc(-c2ccncc2)o1)Nc1nncs1	inactive	
CC(C)C(=O)Nc1nc2c(s1)CC(C(C)(C)C)CC2 (centres undefined)	inactive	
CCc1nonc1NC(=O)c1oc2cc(C)c(C)cc2c1C	inactive	
Cc1cc(C)n2c(SCc3ccccc3Cl)nnc2n1	inactive	
c1ccc(CSc2nnc3ccc(-c4cccs4)nn23)nc1	inactive	
CC(C)S(=O)(=O)c1oc(-c2ccc(F)cc2)nc1S(=O)(=O)c1ccc(F)cc1	inactive	
Cc1cccc(N2CCN(C(=O)C3CCN(c4ncnc5c4nc4n5CCCCC4)CC3)CC2C)c1 (centres undefined)	inactive	
CCS(=O)(=O)c1ncc(Cl)c(C(=O)Nc2ccc(S(=O)(=O)N(C)c3ccccc3)cc2)n1	inactive	
COc1ccc(CNc2n[nH]c(-c3ccco3)n2)cc1OC	inactive	
O=C(c1ccc(Cl)cc1)n1nc(-c2ccccc2)nc1NCc1ccco1	inactive	
N#Cc1cc2cc3c(cc2nc1SCC(=O)N1CCOCC1)OCO3	inactive	
O=C(Nc1nnc(S(=O)(=O)N2CCCC2)s1)c1ccc(F)cc1	inactive	
